JMJD2A Tudor inh = qHTS Assay for Inhibitors of JMJD2A-Tudor Domain | 390,000 tested, 4.4% active | Lysine-specific demethylase 4A (Homo sapiens), O75164 | AlphaScreen JMJD2A-Tudor / H3K4me3 peptide binding | Potency, µM (doses to about 114 µM), inactives show top-dose activity change, negative = inhibition, usual class: inhibitors; also: potency is read from the fitted curve at half-maximal effect; % is scaled to controls: 0 for no effect and ±100 for the full control effect; nearly all actives have a fitted effect of over 50% in size
PI5P4K alpha inh = qHTS for Inhibitors of phosphatidylinositol 5-phosphate 4-kinase (PI5P4K) | Phosphatidylinositol 5-phosphate 4-kinase type-2 alpha (Homo sapiens), P48426 | max response, % | AID 652105, 2013 | PI5P4Kalpha enzyme, ADP-Glo luminescence, 60 min; stronger effect = lower value | 330,000 tested, 1.2% active; active = max response of -50% or lower; inconclusive = between -30% and -50%; inactive = -30% or higher; also: value at the top dose of about 77 µM; % is scaled to controls: 0 for no effect and ±100 for the full control effect
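Luminescence from ADP-Glo served as readout of PI5P4Kalpha activity in a qHTS format. Reaction: enzyme, substrate, compound, ATP at 5 microM final, 60 min at RT.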
HP1b chromo inh = HTS for Inhibitors of HP1-beta Chromodomain Interactions with Methylated Histone Tails. Chromobox protein homolog 1 (Homo sapiens), P83916. AlphaScreen HP1-beta / biotin-H3K9me3 peptide binding. Potency, µM (titrated, usually from 114 µM), for the others: at the top dose activity change, negative = inhibition, hits mostly inhibitors. 390,000 tested, 0.56% active. AID 540317, 2011; also: potency is read from the fitted curve at half-maximal effect; nearly all actives have a fitted effect of over 70% in size
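Compound inhibition of the preformed complex between 50 nM HP1-beta and 50 nM biotinylated H3K9me3 peptide was read by AlphaScreen. Buffer was PBS pH 7.4 with 0.01% Tween-20. Incubations ran 30 min at room temperature, with 10 ug/mL donor/acceptor beads.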
PLK1 PBD inh = qHTS for Inhibitors of PLK1-PDB (polo-like kinase 1 - polo-box domain): Primary Screen. Potency, µM, for inactives: max response, negative = inhibition, hits mostly inhibitors. AID 720504, 2013. 360,000 tested, 2.8% active. Plk1 PBD binding of FITC phosphopeptide, fluorescence polarization; also: potency is read from the fitted curve at half-maximal effect; series mostly up to about 57 µM; % is scaled to controls: 0 for no effect and ±100 for the full control effect; nearly all actives have a fitted effect of over 65% in size
G9a block = qHTS Assay for Inhibitors of Histone Lysine Methyltransferase G9a. Histone-lysine N-methyltransferase EHMT2 (Homo sapiens), Q96KQ7. G9a H3K9 monomethylation, AlphaScreen, 2 h. Potency, µM (top dose mostly 102 µM), inactives show at the top dose activity, negative = inhibition, hits mostly inhibitors. 350,000 tested, 8.8% active. AID 504332, 2011; also: potency is read from the fitted curve at half-maximal effect; % is scaled to controls: 0 for no effect and ±100 for the full control effect; nearly all actives have a fitted effect of over 75% in size
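Quantitative HTS format: methyltransferase activity on a biotin-tagged H3K9 peptide is measured by AlphaScreen, using a rabbit anti-monomethyl-H3K9 antibody with streptavidin donor and anti-IgG acceptor beads. Final levels are 20 nM enzyme, 500 nM peptide, 20 uM SAM; 2 h RT.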
BAZ2B block = qHTS Assay for Inhibitors of BAZ2B; Bromodomain adjacent to zinc finger domain protein 2B (Homo sapiens), Q9UIF8; AlphaScreen BAZ2B-H3K14Ac peptide displacement; Potency, µM (titrated, usually from 114 µM), for inactives: at the highest dose activity change, negative = inhibition, most hits filed as inhibitors; 360,000 tested, 4.4% active; AID 504333, 2011; also: potency is read from the fitted curve at half-maximal effect; % is scaled to controls: 0 for no effect and ±100 for the full control effect; nearly all actives have a fitted effect of over 60% in size
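AlphaScreen luminescence quantifies BAZ2B engagement of H3K14Ac peptide; the protein and biotinylated peptide are both at 50 nM final, buffer PBS pH 7.4 with 0.01% Tween-20, all steps at room temperature.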
An asterisk follows results filed as active; ? = inconclusive; / = no result shown; ! = not confirmed by another sample; [ ] = another dose, or the depositor's remark. A selection: hits, their analogues and other compounds. The true share with any hit is near 12%. Unless noted, calls follow the shape of the dose curve; as a rule, active = well fitted curve in the direction sought with a large enough effect; inconclusive = small, poorly fitted or top-dose-only effect, or another doubt; inactive = no such curve, though single readings can be large; an effect the other way counts as inactive or inconclusive.

SMILES | JMJD2A Tudor inh | PI5P4K alpha inh | HP1b chromo inh | PLK1 PBD inh | G9a block | BAZ2B block
CC(CNC(=O)CC[C@H]1O[C@@H](n2ccc(=O)[nH]c2=O)[C@H](O)[C@@H]1O)c1ccccc1 (some centres not stated) | / | 0.0 | / | -4.8% | / | /
Cc1ccc(N=Nc2c(C)[nH]n(C(N)=S)c2=O)cc1C | -8.9% | -21.3 | 2.4% | -16.9% | 2.1%[59 µM] | 7.3%
CCn1c(SCCN2CCCCC2)nc2c1c(=O)n(C)c(=O)n2C | -24.7% | -3.0 | 70.8µM* | ? | / | /
Fc1ccc(N2CCN(C3=Nc4cccc5cccc3c45)CC2)cc1 | 25.1µM* | 2.2 | ? | -2.7% | 39.8µM* | 35.5µM*
COc1ccc(-n2c(C)nc3cc(C(=O)NC4CCCCCC4)ccc32)cc1 | -13.5% | / | 9.3% | / | -16.4%[59 µM] | ?
CCCCCCc1c(O)c2ccccc2[nH]c1=O | -20.6% | / | 8.8% | -14.2% | -3.4%[59 µM] | -3.2%
N#CCNC1CC(=O)N(c2ccc(F)cc2)C1=O (configuration not stated) | -18.8% | 1.6 | 1.2% | -14.2% | 7.94µM* | -5.5%
NC1(C(=O)O)CC1 | 3.16µM* | -1.8 | 27.8% | -4.6% | 7.08µM*! | /
N#C/C(=C\c1cccnc1)c1nc2c(s1)CCCC2 | 5.1% | -1.2 | 42.2% | -19.9% | 42.4% | 12.7%
CCOC(=O)CSc1cn2c(n1)CCC2 | -24.5% | / | 12.6% | -15.5% | 10µM* | 6.3%
Cc1ccccc1OCc1nc(-c2ccc(Br)o2)no1 | 206.4% | 0.7 | 57.4% | 0.6% | 79.4µM* | ?
O=C(OCC(=O)N1c2ccccc2Sc2ccccc21)C1CC(=O)N(Cc2ccco2)C1 (configuration not stated) | ? | / | -12.5% | -2.7% | 50.1µM* | ?
c1ccc(CCc2nn3c(Cn4cnc5ccccc54)nnc3s2)cc1 | ? | / | -33.4% | 6.7µM* | 3.98µM* | -24.2%
COc1ccc(N2CCN(C(=O)Nc3cccc(C(F)(F)F)c3)CC2)cc1 | ? | 0.6 | -10.6% | -9.2% | 12.6µM* | ?
Cc1ccc2c(c1)-c1c(cnn1CC(=O)N(Cc1ccco1)C1CCCCC1)CO2 | ? | -5.0 | -7.7% | -4.9% | -18.2%[59 µM] | -38.9%
CC1C/C(=C/c2ccccn2)C(=O)/C(=C/c2ccccn2)C1 (configuration not stated) | -9.7% | 1.5 | 10.4% | ? | 50.1µM* | ?
Cc1ccc2[nH]c(C)c(CCNC(=O)c3c(N)no[n+]3[O-])c2c1 | 50.1µM* | 1.5 | 70.8µM* | 0.0% | ? | ?
CCOC(=O)C1CCN(S(=O)(=O)c2cccc3nonc23)CC1 | -5.6% | -2.8 | 14.2% | -7.3% | -7.5%[12.7 µM] | 9.9%
Cc1cccc(NC(=O)C2Cc3ccccc3O/C2=N\O)c1 (configuration not stated) | -10.4% | -2.4 | 37.8% | -2.9% | -11.3% | 2.7%
COc1ccccc1OCC(=O)NNC(=O)CSC(=S)N1CCCC1 | -16.8% | 0.5 | 28.8% | -11.3% | 26.1%[12.7 µM] | 4.0%
C=CCn1c(SCC(=O)Nc2ccc3c(c2)CCC3)nc2ccccc2c1=O | -6.0% | -1.0 | 15.0% | -9.5% | -6.9%[59 µM] | 5.9%
Cc1cccc(NC(=O)CSc2n[nH]c(-c3cccnc3)n2)c1 | -13.6% | 0.6 | 24.4% | -8.5% | -5.2% | -13.0%
Cc1ccc(-n2nc(CO)c(C(=O)NCCCc3ccccc3)n2)cc1C | 18.9% | / | 29.1% | / | 22.2%[59 µM] | 1.3%
CCOC(=O)C(=N/O)/C(C)=N/NC(C)=O | -12.4% | -11.7 | 8.2% | -26.6% | 7.08µM* | -5.0%
COC(=O)c1ccccc1NC(=S)NC(C)=O | -11.6% | 2.3 | 43.6% | -4.8% | / | 0.2%
SMILES | JMJD2A Tudor inh | PI5P4K alpha inh | HP1b chromo inh | PLK1 PBD inh | G9a block | BAZ2B block
Cc1ccc(C(=O)Nc2ccccc2C(=O)NC(Cc2c[nH]c3ccccc23)C(=O)O)cc1 (configuration not stated) | -22.5% | -3.5 | -24.1% | ? | 23.0%[12.7 µM] | 79.4µM*
CCn1c(-c2cc(C3CC3)nc3ccccc23)n[nH]c1=S | 50.1µM* | -22.8 | 21.2% | -23.4% | 2.24µM* | -31.6%
O=C(N=Nc1c(O)[nH]c2ccccc12)c1ccco1 | -7.5%[11.4 µM] | 6.4 | -15.9% | -24.4% | 7.6% | -14.7%
CC1(C)C(c2ccco2)=[N+]([O-])C2(CCCCC2=O)N1O (configuration not stated) | 16.9% | -5.4 | 52.1% | -1.5% | ? | -4.3%
COC(=O)c1sc(NC(=O)Cc2cccs2)nc1C | -8.9% | / | 10.9% | -4.9% | 28.2µM* | -3.4%
O=C(Nc1ccc(F)cc1F)c1cc(-c2ccco2)nc2ccccc12 | -11.7% | ? | 17.3% | ? | 44.7µM* | 4.5%
N#CN1CCC(N[S+](=O)([O-])c2cccc(F)c2)CC1 | -0.7% | / | / | / | / | /
COc1cccc(CNCC(=O)N2C(C)CCCC2C)c1 (configuration not stated) | 3.55µM* | / | ? | -4.6% | 12.6µM* | 50.1µM*
CCc1ccc2c(c1)C1(C(=O)N2)N2CCCC2C(C(=O)c2ccc3ccccc3c2)C12C(=O)Nc1ccccc12 (configuration not stated) | -35.6% | -0.6 | -13.6% | 13.7% | 14.1µM* | ?
CC(C)CCN(C(=O)CCCSc1nc2ccccc2[nH]1)c1c(N)n(Cc2ccccc2)c(=O)[nH]c1=O | -20.7% | 0.1 | 53.4% | -21.4% | ? | 3.4%
COc1ccc(C)cc1Nc1n[n+](-c2ccccc2)c(-c2ccc(C(=O)O)cc2)s1 | 35.5µM* | -1.3 | -7.6% | -25.3% | 10µM* | 39.8µM*
Oc1ccc(Br)cc1-c1cc(-c2ccccc2F)[nH]n1 | 3.2% | 13.3 | 45.4% | -3.3% | 5.5%[59 µM] | -2.1%
CC(=O)NC[C@@H]1CN(c2ccc(N3CCOCC3)c(F)c2)C(=O)O1 | / | / | / | / | 22.0%[59 µM] | /
CC(=O)N1CC23C=CC(CC2CC12CCCCCC2)O3 (configuration not stated) | -15.8%[11.4 µM] | -12.3 | -19.9% | 8.44µM* | -0.5%[59 µM] | -24.6%
Cc1noc(C)c1S(=O)(=O)N(C)C[C@H]1OCc2cnnn2CCCC(=O)N([C@@H](C)CO)C[C@H]1C | / | -2.0 | / | -27.0% | / | /
Nc1nc(-c2cc(-c3ccccc3)no2)cs1 | -7.4% | 1.8 | 31.1% | -11.5% | -3.8% | 8.7%
Cc1ccc(S(=O)(=O)N(Cc2cc3ccccc3[nH]c2=O)c2cccc(C)c2)cc1 | -8.1%[11.4 µM] | 0.6 | 13.7% | 29.9µM* | -6.7% | 2.9%

Source: PubChem BioAssay (National Center for Advancing Translational Sciences (NCATS))
